Out of some 5,500 compounds screened, about 2,000 (36%) were called active. About 18% were inconclusive and are not listed. No stated cut-off is given here; in the data, active means normalized growth mostly below about 0.91 (no sharp cut-off); inconclusive means no clear call, values can overlap the other calls; inactive means mostly above about 0.92. This is one part of the list.
Assay: chemical genetic growth profiling, strain panel (AID 1159580);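 further: tested at 20 µM; growth read once vehicle control cultures reached saturation at 30 °C; 1 = growth at the plate median or of vehicle wells; lower values mean less growth of the strain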
Details: growth OD

Measured: normalized growth

CN1C2CC3C[C@H]1C(O3)C2O (some centres undefined)
inactive: S. cerevisiae deletion strains, locus YAL021C, strain ccr4, active compounds read low 1.01 | S. cerevisiae deletion strains, locus YAL026C, strain drs2, active compounds read low 1.02 | S. cerevisiae deletion strains, locus YAL030W, strain snc1, active compounds read low 0.982 | S. cerevisiae deletion strains, locus YBL061C, strain skt5, active compounds read low 1.02 | S. cerevisiae deletion strains, locus YBR009C, strain hhf1, active compounds read low 1.03 | S. cerevisiae deletion strains, locus YBR021W, strain FUR4, active compounds read low 0.99 | S. cerevisiae deletion strains, locus YBR023C, strain chs3, active compounds read low 1.02 | S. cerevisiae deletion strains, locus YBR171W, strain sec66, active compounds read low 1.03 | S. cerevisiae deletion strains, locus YBR229C, strain ROT2, active compounds read low 1.01 | S. cerevisiae deletion strains, locus YBR231C, strain swc5, active compounds read low 1.01 | S. cerevisiae deletion strains, locus YBR279W, strain paf1, active compounds read low 1.01 | S. cerevisiae deletion strains, locus YCL011C, strain gbp2, active compounds read low 1.02 | S. cerevisiae deletion strains, locus YCL016C, strain dcc1, active compounds read low 1.02 | S. cerevisiae deletion strains, locus YCL029C, strain bik1, active compounds read low 1.04 | S. cerevisiae deletion strains, locus YCL061C, strain MRC1, active compounds read low 1.01 | S. cerevisiae deletion strains, locus YCL069W, strain vba3, active compounds read low 1.01 | S. cerevisiae deletion strains, locus YCR088W, strain abp1, active compounds read low 1.02 | S. cerevisiae deletion strains, locus YDL005C, strain med2, active compounds read low 1.02 | S. cerevisiae deletion strains, locus YDL035C, strain GPR1, active compounds read low 1.02 | S. cerevisiae deletion strains, locus YDL040C, strain nat1, active compounds read low 0.997 | S. cerevisiae deletion strains, locus YDL074C, strain BRE1, active compounds read low 1.04 | S. cerevisiae deletion strains, locus YDL101C, strain DUN1, active compounds read low 1.01 | S. cerevisiae deletion strains, locus YDL185W, strain tfp1, active compounds read low 1.04 | S. cerevisiae deletion strains, locus YDL192W, strain arf1, active compounds read low 1.04 | S. cerevisiae deletion strains, locus YDR001C, strain nth1, active compounds read low 1.02 | S. cerevisiae deletion strains, locus YDR069C, strain doa4, active compounds read low 0.971 | S. cerevisiae deletion strains, locus YDR101C, strain arx1, active compounds read low 1.03 | S. cerevisiae deletion strains, locus YDR137W, strain rgp1, active compounds read low 1.02 | S. cerevisiae deletion strains, locus YDR159W, strain sac3, active compounds read low 0.964 | S. cerevisiae deletion strains, locus YDR162C, strain NBP2, active compounds read low 1.01 | S. cerevisiae deletion strains, locus YDR195W, strain ref2 0.995 | S. cerevisiae deletion strains, locus YDR297W, strain sur2, active compounds read low 0.958 | S. cerevisiae deletion strains, locus YDR318W, strain mcm21, active compounds read low 1.03 | S. cerevisiae deletion strains, locus YDR334W, strain swr1, active compounds read low 1.02 | S. cerevisiae deletion strains, locus YDR335W, strain msn5, active compounds read low 0.982 | S. cerevisiae deletion strains, locus YDR388W, active compounds read low 1.03 | S. cerevisiae deletion strains, locus YDR392W, strain spt3, active compounds read low 0.985 | S. cerevisiae deletion strains, locus YDR502C, strain sam2, active compounds read low 1.02 | S. cerevisiae deletion strains, locus YEL003W, strain gim4, active compounds read low 1.02 | S. cerevisiae deletion strains, locus YEL037C, strain rad23, active compounds read low 1.02 | S. cerevisiae deletion strains, locus YEL061C, strain CIN8 (second series), active compounds read low 1.03 | S. cerevisiae deletion strains, locus YEL061C, strain CIN8, active compounds read low 1.01 | S. cerevisiae deletion strains, locus YER015W, strain faa2, active compounds read low 1.01 | S. cerevisiae deletion strains, locus YER016W, strain bim1, active compounds read low 1.01 | S. cerevisiae deletion strains, locus YER110C, active compounds read low 1.04 | S. cerevisiae deletion strains, locus YER111C, strain swi4, active compounds read low 1.02 | S. cerevisiae deletion strains, locus YER155C, strain BEM2 (second series), active compounds read low 0.994 | S. cerevisiae deletion strains, locus YER155C, strain BEM2, active compounds read low 1 | S. cerevisiae deletion strains, locus YER167W, strain BCK2, active compounds read low 1.01 | S. cerevisiae deletion strains, locus YFR010W, strain ubp6, active compounds read low 1.03 | S. cerevisiae deletion strains, locus YGL078C, strain dbp3, active compounds read low 1.02 | S. cerevisiae deletion strains, locus YGL086W, strain mad1, active compounds read low 1 | S. cerevisiae deletion strains, locus YGL167C, strain pmr1, active compounds read low 1.02 | S. cerevisiae deletion strains, locus YGL173C, strain kem1, active compounds read low 1.02 | S. cerevisiae deletion strains, locus YGL227W, strain vid30, active compounds read low 1.01 | S. cerevisiae deletion strains, locus YGL240W, strain doc1, active compounds read low 0.972 | S. cerevisiae deletion strains, locus YGL248W, strain PDE1, active compounds read low 1.01 | S. cerevisiae deletion strains, locus YGL253W, strain hxk2, active compounds read low 1.01 | S. cerevisiae deletion strains, locus YGR078C, strain PAC10, active compounds read low 1.02 | S. cerevisiae deletion strains, locus YGR135W, strain pre9, active compounds read low 1.02 | S. cerevisiae deletion strains, locus YGR252W, strain gcn5, active compounds read low 1.02 | S. cerevisiae deletion strains, locus YHR013C, strain ard1, active compounds read low 1.01 | S. cerevisiae deletion strains, locus YHR027C, strain rpn1, active compounds read low 1 | S. cerevisiae deletion strains, locus YHR030C, strain SLT2, active compounds read low 1.01 | S. cerevisiae deletion strains, locus YHR079C, strain IRE1 (second series), active compounds read low 1.03 | S. cerevisiae deletion strains, locus YHR094C, strain hxt1, active compounds read low 1.03 | S. cerevisiae deletion strains, locus YHR129C, strain ARP1, active compounds read low 1 | S. cerevisiae deletion strains, locus YHR142W, strain chs7, active compounds read low 1.04 | S. cerevisiae deletion strains, locus YHR200W, strain rpn10, active compounds read low 1.02 | S. cerevisiae deletion strains, locus YIL066C, strain RNR3, active compounds read low 1.01 | S. cerevisiae deletion strains, locus YIL073C, strain SPO22, active compounds read low 1.08 | S. cerevisiae deletion strains, locus YIL125W, strain kgd1, active compounds read low 1.02 | S. cerevisiae deletion strains, locus YIR030C, strain dcg1, active compounds read low 1.03 | S. cerevisiae deletion strains, locus YJL092W, strain hpr5, active compounds read low 1.02 | S. cerevisiae deletion strains, locus YJL095W, strain BCK1 (second series), active compounds read low 0.985 | S. cerevisiae deletion strains, locus YJL095W, strain BCK1, active compounds read low 1.01 | S. cerevisiae deletion strains, locus YJL115W, strain asf1, active compounds read low 1.03 | S. cerevisiae deletion strains, locus YJL129C, strain trk1, active compounds read low 1.04 | S. cerevisiae deletion strains, locus YJL134W, strain LCB3, active compounds read low 1.01 | S. cerevisiae deletion strains, locus YJL154C, strain vps35, active compounds read low 1.01 | S. cerevisiae deletion strains, locus YJL164C, strain tpk1, active compounds read low 0.999 | S. cerevisiae deletion strains, locus YJL166W, strain qcr8, active compounds read low 0.996 | S. cerevisiae deletion strains, locus YJL168C, strain set2, active compounds read low 1.02 | S. cerevisiae deletion strains, locus YJL187C, strain SWE1 (second series), active compounds read low 1.01 | S. cerevisiae deletion strains, locus YJL187C, strain SWE1, active compounds read low 0.969 | S. cerevisiae deletion strains, locus YJR043C, strain POL32, active compounds read low 0.999 | S. cerevisiae deletion strains, locus YJR075W, strain HOC1, active compounds read low 1.01 | S. cerevisiae deletion strains, locus YKL009W, strain mrt4, active compounds read low 1.02 | S. cerevisiae deletion strains, locus YKL068W, active compounds read low 1.03 | S. cerevisiae deletion strains, locus YKL085W, strain MDH1 (second series), active compounds read low 1.01 | S. cerevisiae deletion strains, locus YKL085W, strain MDH1, active compounds read low 1.01 | S. cerevisiae deletion strains, locus YKL160W, strain elf1, active compounds read low 1 | S. cerevisiae deletion strains, locus YKL190W, strain CNB1, active compounds read low 1.01 | S. cerevisiae deletion strains, locus YKR001C, strain vps1, active compounds read low 1.03 | S. cerevisiae deletion strains, locus YKR026C, strain gcn3, active compounds read low 1.01 | S. cerevisiae deletion strains, locus YKR091W, strain srl3, active compounds read low 1.01 | S. cerevisiae deletion strains, locus YLL001W, strain dnm1, active compounds read low 1.03 | S. cerevisiae deletion strains, locus YLL026W, active compounds read low 1.01 | S. cerevisiae deletion strains, locus YLL041C, strain sdh2, active compounds read low 0.997 | S. cerevisiae deletion strains, locus YLR027C, strain aat2, active compounds read low 0.975 | S. cerevisiae deletion strains, locus YLR039C, strain RIC1, active compounds read low 1.07 | S. cerevisiae deletion strains, locus YLR058C, strain SHM2, active compounds read low 1.01 | S. cerevisiae deletion strains, locus YLR102C, strain apc9, active compounds read low 1.04 | S. cerevisiae deletion strains, locus YLR221C, strain rsa3, active compounds read low 1.01 | S. cerevisiae deletion strains, locus YLR258W, strain gsy2, active compounds read low 0.983 | S. cerevisiae deletion strains, locus YLR262C, strain YPT6 (second series), active compounds read low 1.05 | S. cerevisiae deletion strains, locus YLR262C, strain YPT6, active compounds read low 1.08 | S. cerevisiae deletion strains, locus YLR268W, strain sec22, active compounds read low 1.03 | S. cerevisiae deletion strains, locus YLR320W, strain mms22, active compounds read low 1.02 | S. cerevisiae deletion strains, locus YLR330W, strain CHS5, active compounds read low 1.01 | S. cerevisiae deletion strains, locus YLR342W, strain FKS1 (second series), active compounds read low 1 | S. cerevisiae deletion strains, locus YLR342W, strain FKS1, active compounds read low 1.01 | S. cerevisiae deletion strains, locus YLR357W, strain rsc2, active compounds read low 1.03 | S. cerevisiae deletion strains, locus YLR370C, strain arc18, active compounds read low 0.979 | S. cerevisiae deletion strains, locus YLR371W, strain rom2, active compounds read low 1.02 | S. cerevisiae deletion strains, locus YLR384C, strain iki3, active compounds read low 1 | S. cerevisiae deletion strains, locus YLR418C, strain cdc73, active compounds read low 1.03 | S. cerevisiae deletion strains, locus YML016C, strain PPZ1, active compounds read low 1.02 | S. cerevisiae deletion strains, locus YML032C, strain rad52, active compounds read low 1.02 | S. cerevisiae deletion strains, locus YML120C, strain ndi1, active compounds read low 1.03 | S. cerevisiae deletion strains, locus YML124C, strain tub3, active compounds read low 1.03 | S. cerevisiae deletion strains, locus YMR058W, strain fet3, active compounds read low 1.02 | S. cerevisiae deletion strains, locus YMR078C, strain ctf18, active compounds read low 1.03 | S. cerevisiae deletion strains, locus YMR125W, strain sto1, active compounds read low 1.01 | S. cerevisiae deletion strains, locus YMR129W, active compounds read low 0.986 | S. cerevisiae deletion strains, locus YMR205C, strain PFK2, active compounds read low 0.974 | S. cerevisiae deletion strains, locus YMR223W, strain ubp8, active compounds read low 1.03 | S. cerevisiae deletion strains, locus YMR231W, strain pep5, active compounds read low 0.988 | S. cerevisiae deletion strains, locus YMR307W, strain GAS1, active compounds read low 0.99 | S. cerevisiae deletion strains, locus YNL067W, strain RPL9B, active compounds read low 1 | S. cerevisiae deletion strains, locus YNL071W, strain lat1, active compounds read low 1.02 | S. cerevisiae deletion strains, locus YNL153C, strain GIM3, active compounds read low 1.01 | S. cerevisiae deletion strains, locus YNL209W, strain ssb2, active compounds read low 1.01 | S. cerevisiae deletion strains, locus YNL233W, strain BNI4, active compounds read low 1.01 | S. cerevisiae deletion strains, locus YNL248C, strain rpa49, active compounds read low 1.02 | S. cerevisiae deletion strains, locus YNL250W, strain rad50, active compounds read low 1.03 | S. cerevisiae deletion strains, locus YNL271C, strain bni1, active compounds read low 1.03 | S. cerevisiae deletion strains, locus YNL298W, strain CLA4, active compounds read low 1.02 | S. cerevisiae deletion strains, locus YNL307C, strain MCK1, active compounds read low 1.05 | S. cerevisiae deletion strains, locus YNL322C, strain KRE1 (second series), active compounds read low 1.02 | S. cerevisiae deletion strains, locus YNR049C, strain mso1, active compounds read low 0.982 | S. cerevisiae deletion strains, locus YNR052C, strain pop2, active compounds read low 1.01 | S. cerevisiae deletion strains, locus YOL012C, strain htz1 1.37 | S. cerevisiae deletion strains, locus YOL147C, strain pex11, active compounds read low 1.03 | S. cerevisiae deletion strains, locus YOR001W, strain rrp6, active compounds read low 0.987 | S. cerevisiae deletion strains, locus YOR061W, strain CKA2, active compounds read low 1.02 | S. cerevisiae deletion strains, locus YOR069W, strain VPS5, active compounds read low 1.01 | S. cerevisiae deletion strains, locus YOR070C, strain gyp1, active compounds read low 1.01 | S. cerevisiae deletion strains, locus YOR080W, strain dia2, active compounds read low 1.02 | S. cerevisiae deletion strains, locus YOR083W, strain WHI5, active compounds read low 1 | S. cerevisiae deletion strains, locus YOR106W, strain vam3, active compounds read low 1.03 | S. cerevisiae deletion strains, locus YOR136W, strain idh2, active compounds read low 1.03 | S. cerevisiae deletion strains, locus YOR144C, strain elg1, active compounds read low 1.03 | S. cerevisiae deletion strains, locus YOR184W, strain ser1, active compounds read low 1.04 | S. cerevisiae deletion strains, locus YOR265W, strain rbl2, active compounds read low 1.01 | S. cerevisiae deletion strains, locus YOR270C, strain vph1, active compounds read low 1.04 | S. cerevisiae deletion strains, locus YOR290C, strain snf2, active compounds read low 0.99 | S. cerevisiae deletion strains, locus YOR316C, strain cot1, active compounds read low 1.04 | S. cerevisiae deletion strains, locus YPL051W, strain arl3, active compounds read low 1.01 | S. cerevisiae deletion strains, locus YPL078C, strain atp4, active compounds read low 1.02 | S. cerevisiae deletion strains, locus YPL106C, strain sse1, active compounds read low 0.995 | S. cerevisiae deletion strains, locus YPL240C, strain hsp82, active compounds read low 0.997 | S. cerevisiae deletion strains, locus YPL241C, strain CIN2, active compounds read low 1.01 | S. cerevisiae deletion strains, locus YPR119W, strain clb2, active compounds read low 1.03 | S. cerevisiae deletion strains, locus YPR141C, strain kar3, active compounds read low 1.04 | S. cerevisiae deletion strains, locus YPR163C, strain tif3, active compounds read low 1.04 | S. cerevisiae deletion strains, locus YPR167C, strain met16, active compounds read low 1.02 | S. cerevisiae deletion strains, strain wtn01, active compounds read low 1.04 | S. cerevisiae strains, strain wild type, active compounds read low 1.02
